Measurements published in PubChem BioAssay (NCI).
Compounds without any hit were thinned out: in the full panel of roughly 83,000, 20% have a hit.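 Negative percent growth values reflect cell death: -40 means 40% of the cells present at the start died, and -100 means all died.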 Values without a mark were called inactive. The source made the active and inactive calls. How the source made its calls: active means growth percent below 10; inactive means the rest.

Experiments:
Test in all cases: NCI-60 one-dose screen, 48 h (100 = growth as untreated, 0 = no growth, -100 = all killed)
Details in all cases: 10 µM
[1] = test system: SK-MEL-2 melanoma
[2] = test system: EKVX NSCLC
[3] = test system: UO-31 renal
[4] = test system: TK-10 renal
[5] = test system: ACHN renal
[6] = test system: CAKI-1 renal
[7] = test system: A498 renal
[8] = test system: CCRF-CEM leukemia
[9] = test system: MOLT-4 leukemia
[10] = test system: SR leukemia
[11] = test system: RPMI-8226 leukemia
[12] = test system: OVCAR-8 ovarian
[13] = test system: OVCAR-5 ovarian
[14] = test system: OVCAR-4 ovarian
[15] = test system: SK-OV-3 ovarian
[16] = test system: OVCAR-3 ovarian
[17] = test system: HS 578T breast
[18] = test system: NCI/ADR-RES ovarian
[19] = test system: IGROV1 ovarian

| SMILES | growth [1] | growth [2] | growth [3] | growth [4] | growth [5] | growth [6] | growth [7] | growth [8] | growth [9] | growth [10] | growth [11] | growth [12] | growth [13] | growth [14] | growth [15] | growth [16] | growth [17] | growth [18] | growth [19] |
| --- | --- | --- | --- | --- | --- | --- | --- | --- | --- | --- | --- | --- | --- | --- | --- | --- | --- | --- | --- |
| CCc1c(C(=O)NCc2c(O)ccc3cccc(O)c23)[nH]c(C)c1C(C)=O | 32.7% | 27.6% | 12.5% | 46.8% | 11.6% | 34.2% | 49.3% | 16.6% | 19.6% | 30.5% | 15.3% | 38.4% | 90.4% | 27.6% | 62.2% | 12.6% | 35% | 29.2% | – |
| NC1CCC(Nc2nc(NCc3ccc(-c4ccco4)nc3)c3ncn(C4CCCC4)c3n2)CC1 (stereo unspecified) | -73.6% (active) | -2.93% (active) | 10.8% | 3.91% (active) | 2.36% (active) | 17.3% | -70.8% (active) | -0.411% (active) | -12.3% (active) | -3.17% (active) | -18.3% (active) | 11.8% | 25.1% | 2.67% (active) | -0.9% (active) | – | 10.7% | 79.5% | 8.71% (active) |
| CC(C)(C)c1ccc(OCCCCCCN2CCNCC2)cc1 | 82% | 69.9% | 72.8% | 90.8% | 70.6% | 75.9% | 86.1% | 12% | 31.3% | -8.37% (active) | 0.146% (active) | 89.7% | 82.2% | 72% | 86.4% | 82.1% | 72.4% | 79.7% | 80.8% |
| CCCCN(CCCC)c1ccc(C(=NC(C)CCCN(CC)CC)c2ccc(N(C)C)cc2)cc1 (stereo unspecified) | -78.9% (active) | -30.4% (active) | -87.8% (active) | -8.82% (active) | -41.3% (active) | -5.33% (active) | -12.4% (active) | 7.26% (active) | -6.33% (active) | -26.2% (active) | -43.6% (active) | -49% (active) | -6.48% (active) | -13.5% (active) | -70.9% (active) | -47.7% (active) | -49.8% (active) | -51% (active) | – |
| O=S(=O)(NC1c2ccccc2Oc2ccccc21)c1ccccc1 | 94% | 102% | 81.9% | 86.4% | 84.5% | 90.1% | 92.2% | 61.8% | 88.1% | 58.3% | 94.1% | 88.8% | 101% | 88.6% | 99.6% | 97.6% | – | 90.9% | 97.3% |
| CCCCCCCCCCCCc1ccc(C(=O)/C=C/C(=O)O)cc1 | 93.1% | 99.9% | 85.3% | 68.7% | 55.9% | 91.1% | 81.7% | -17.6% (active) | -15.1% (active) | -28.1% (active) | 6.04% (active) | 67.1% | 94.1% | 70.9% | 98.6% | 47% | 93.7% | 100% | 72.7% |
| Cc1nc2ccc(-n3c(-c4ccc(Cl)cc4)nc4ccccc4c3=O)cc2n1Cc1ccccc1 | 96.5% | 90.1% | 59% | 111% | 91.9% | 81.3% | 89.7% | 80.2% | 84.1% | 86.7% | 64.6% | 93.4% | 118% | 90.7% | 87.3% | 99.6% | 101% | 94.9% | – |
| Cc1ccc2c3c(cccc13)-c1ccccc1C2=O | 97.2% | 67.8% | 75.2% | 94% | 96.8% | 89% | 78.2% | 83.5% | 87.4% | – | 97.8% | 94.2% | 113% | 105% | 92.1% | 108% | 94% | 99% | 94% |
